Laboratory results reported in the supplement of paper PMC13380429.

These compounds were tested on Vero E6 infected with SARS-CoV-2 (assay: morphology score (similarity to uninfected cells); higher = more like uninfected cells). Details: 24 h.

| SMILES | morphology score |
| --- | --- |
| Cc1cc(OI)c(C(C)C)cc1-c1cc(C(C)C)c(OI)cc1C [thymol-iodide] (10 µM) | -0.117 |
| O=C1NC(=O)c2c1c1c3ccccc3n3c1c1c2c2ccccc2n1C1CCC3O1 (10 µM) | -0.0614 |
| COc1ccc2c(OCc3nnc4ccc(-c5ccccc5)nn34)ccnc2c1 (10 µM) | 0.0318 |
| CC(=O)SC[C@@H](C)C(=O)N1CCC[C@H]1C(=O)N[C@@H](Cc1ccccc1)C(=O)O [alacepril] (10 µM) | 0.171 |
| Cc1nc(Nc2ncc(C(=O)Nc3c(C)cccc3Cl)s2)cc(N2CCN(CCO)CC2)n1 [dasatinib] (0.833333 µM) | -0.0371 |
| Cc1c2oc3c(C)ccc(C(=O)N[C@@H]4C(=O)N[C@H](C(C)C)C(=O)N5CCC[C@H]5C(=O)N(C)CC(=O)N(C)[C@@H](C(C)C)C(=O)O[C@@H]4C)c3nc-2c(C(=O)N[C@@H]2C(=O)N[C@H](C(C)C)C(=O)N3CCC[C@H]3C(=O)N(C)CC(=O)N(C)[C@@H](C(C)C)C(=O)O[C@@H]2C)c(N)c1=O [dactinomycin] (10 µM) | -0.16 |
| O=C(O)[C@H]1O[C@@H](Oc2cc3oc(-c4ccccc4)cc(=O)c3c(O)c2O)[C@H](O)[C@@H](O)[C@@H]1O [baicalin] (10 µM) | 0.165 |
| Cc1ncc(OC[C@@]2(c3cccc(F)c3)C[C@H]2C(=O)Nc2ccc(F)cn2)c(C)n1 [lemborexant] (10 µM) | 0.0108 |
| C=C1C(=O)[C@]23[C@H](O)[C@H]1CC[C@H]2[C@@]12CO[C@]3(O)[C@@H](O)[C@@H]1C(C)(C)CC[C@@H]2O [Oridonin (Isodonol)] (0.833333 µM) | 0.108 |

The compounds below were run on Vero E6 infected with SARS-CoV-2 (assay: SARS-CoV-2 infection rate relative to infected DMSO; higher = more infection, active = 60 or less). Details: 24 h.

| SMILES | SARS-CoV-2 infection rate |
| --- | --- |
| CC(C)=CCC[C@](C)(O[C@@H]1O[C@H](CO)[C@@H](O)[C@H](O)[C@H]1O)[C@H]1CC[C@]2(C)[C@@H]1[C@H](O)C[C@@H]1[C@@]3(C)CC[C@H](O)C(C)(C)[C@@H]3CC[C@]12C [ginsenoside-C-K] (10 µM) | 118% (inactive) |
| CC1(CN)Cc2ccccc2C1 (10 µM) | 112% (inactive) |
| COc1ccc(C2=N[C@@H](c3ccc(Cl)cc3)[C@@H](c3ccc(Cl)cc3)N2C(=O)N2CCNC(=O)C2)c(OC(C)C)c1 [nutlin-3] (0.833333 µM) | 117% (inactive) |
| Nc1nc(OCc2ccccc2)c2nc[nH]c2n1 [O6-benzylguanine] (10 µM) | 108% (inactive) |
| COc1cc2c(NC3CCN(C4CCCCC4)CC3)nc(N3CCCN(C(C)C)CC3)nc2cc1OCCCN1CCCCC1 (10 µM) | 52% (active) |
| OC[C@H]1NC[C@@H](O)[C@@H](O)[C@@H]1O [1-deoxymannojirimycin] (10 µM) | 102% (inactive) |
| NC[C@H]1O[C@H](O[C@H]2[C@H](O)[C@@H](O[C@H]3O[C@H](CO)[C@@H](O)[C@H](N)[C@H]3O)[C@H](N)C[C@@H]2N)[C@H](O)[C@@H](O)[C@@H]1O [kanamycin] (10 µM) | 100% (inactive) |
| CCCCNc1cc(C(=O)O)cc(S(N)(=O)=O)c1Oc1ccccc1 [bumetanide] (10 µM) | 102% (inactive) |
| N#C/C(=C\c1ccc(O)c(O)c1)C(N)=O [tyrphostin-AG-99] (10 µM) | 106% (inactive) |
| CNC1CCCN(c2c(F)cc3c(=O)c(C(=O)O)cn(C4CC4)c3c2OC)C1 (centres undefined) [balofloxacin] (10 µM) | 104% (inactive) |
| CCOc1ccc(NC(C)=O)cc1 [phenacetin] (10 µM) | 116% (inactive) |
| COc1ccccc1Oc1c(NS(=O)(=O)c2ccc(C(C)(C)C)cc2)nc(-c2ncccn2)nc1OCCO [bosentan] (10 µM) | 112% (inactive) |
| Cc1cc(N2CCCCC2)nc2ccccc12 (10 µM) | 93% (inactive) |
| CCN(CCO)CCCOc1ccc2c(Nc3cc(CC(=O)Nc4cccc(F)c4)[nH]n3)ncnc2c1 [barasertib-HQPA] (10 µM) | 112% (inactive) |
| Cc1cc2cc3c(C)cc(=O)oc3c(C)c2o1 [trioxsalen] (10 µM) | 94% (inactive) |
| CC1=C(C(=O)Nc2cc3cn[nH]c3cc2F)C(c2ccc(C(F)(F)F)cc2)CC(=O)N1 (centres undefined) (10 µM) | 99% (inactive) |
| NC(=O)c1ncn([C@@H]2O[C@H](CO)[C@@H](O)[C@H]2O)c1N [acadesine] (10 µM) | 98.5% (inactive) |
| CC(C)Nc1nc2cc(Cl)c(Cl)cc2n1[C@H]1O[C@@H](CO)[C@H](O)[C@@H]1O [maribavir] (10 µM) | 122% (inactive) |
| CCOc1cc2ncc(C#N)c(Nc3ccc(OCc4ccccn4)c(Cl)c3)c2cc1NC(=O)/C=C/CN(C)C [neratinib] (10 µM) | 102% (inactive) |
| CN(C(=O)/C=C/c1ccoc1)[C@@H]1CC[C@@]2(O)[C@H]3Cc4ccc(O)c5c4[C@@]2(CCN3CC2CC2)[C@H]1O5 [nalfurafine] (10 µM) | 108% (inactive) |

| SMILES | SARS-CoV-2 infection rate |
| --- | --- |
| CCCCCCCC/C=C\CCCCCCCC(=O)NCCO [oleoylethanolamide] (10 µM) | 102% (inactive) |
| Cc1ccc(/C=C2\CNC/C(=C\c3ccc(C)cc3)C2=O)cc1 (0.833333 µM) | 93% (inactive) |
| CCCS(=O)(=O)Nc1ccc(F)c(C(=O)c2c[nH]c3ncc(Cl)cc23)c1F (10 µM) | 114% (inactive) |
| CCN(CCCCOC(=O)c1ccc(OC)c(OC)c1)C(C)Cc1ccc(OC)cc1 (centres undefined) [mebeverine] (10 µM) | 94.5% (inactive) |
| N#Cc1cccc(C(=O)Nc2cc(-c3ccccc3)nn2-c2ccccc2)c1 (10 µM) | 104% (inactive) |
| C[C@@H]1C[C@H]2[C@@H]3C[C@H](F)C4=CC(=O)C=C[C@]4(C)[C@@]3(F)[C@@H](O)C[C@]2(C)[C@@]1(O)C(=O)COC(=O)C(C)(C)C [flumethasone-pivalate] (10 µM) | 80% (inactive) |
| COCCOC(=O)C1=C(C)NC(C)=C(C(=O)OC/C=C/c2ccccc2)C1c1cccc([N+](=O)[O-])c1 (centres undefined) [cilnidipine] (10 µM) | 95% (inactive) |
| CCc1cc2c(cc1CC)CC(NC[C@H](O)c1ccc(O)c3[nH]c(=O)ccc13)C2 [indacaterol] (10 µM) | 114% (inactive) |
| O=S1(=O)N[C@H]2CCCN2c2ccccc21 (10 µM) | 104% (inactive) |
| O=P(O)(NCCCl)NCCCl [palifosfamide] (10 µM) | 107% (inactive) |
| O=c1[nH]c2ccc(Cl)cc2c(N[C@@H]2CN3CCC2CC3)c1-c1nc2ccccc2[nH]1 (10 µM) | 110% (inactive) |
| Cc1cc(OI)c(C(C)C)cc1-c1cc(C(C)C)c(OI)cc1C [thymol-iodide] (10 µM) | 104% (inactive) |
| O=C1NC(=O)c2c1c1c3ccccc3n3c1c1c2c2ccccc2n1C1CCC3O1 (10 µM) | 108% (inactive) |
| COc1ccc2c(OCc3nnc4ccc(-c5ccccc5)nn34)ccnc2c1 (10 µM) | 110% (inactive) |
| CC(=O)SC[C@@H](C)C(=O)N1CCC[C@H]1C(=O)N[C@@H](Cc1ccccc1)C(=O)O [alacepril] (10 µM) | 108% (inactive) |
| Cc1nc(Nc2ncc(C(=O)Nc3c(C)cccc3Cl)s2)cc(N2CCN(CCO)CC2)n1 [dasatinib] (0.833333 µM) | 95.5% (inactive) |
| Cc1c2oc3c(C)ccc(C(=O)N[C@@H]4C(=O)N[C@H](C(C)C)C(=O)N5CCC[C@H]5C(=O)N(C)CC(=O)N(C)[C@@H](C(C)C)C(=O)O[C@@H]4C)c3nc-2c(C(=O)N[C@@H]2C(=O)N[C@H](C(C)C)C(=O)N3CCC[C@H]3C(=O)N(C)CC(=O)N(C)[C@@H](C(C)C)C(=O)O[C@@H]2C)c(N)c1=O [dactinomycin] (10 µM) | 109% (inactive) |
| O=C(O)[C@H]1O[C@@H](Oc2cc3oc(-c4ccccc4)cc(=O)c3c(O)c2O)[C@H](O)[C@@H](O)[C@@H]1O [baicalin] (10 µM) | 100% (inactive) |
| Cc1ncc(OC[C@@]2(c3cccc(F)c3)C[C@H]2C(=O)Nc2ccc(F)cn2)c(C)n1 [lemborexant] (10 µM) | 112% (inactive) |
| C=C1C(=O)[C@]23[C@H](O)[C@H]1CC[C@H]2[C@@]12CO[C@]3(O)[C@@H](O)[C@@H]1C(C)(C)CC[C@@H]2O [Oridonin (Isodonol)] (0.833333 µM) | 97% (inactive) |
